Screens (PubChem)
Shown are actives, neighbours in structure and some others; about 1.4% of the full set was active somewhere.
Akt phos inh – blocks phosphorylation of Akt. activity change, % for hits at 50 µM. actives 0.32% (n = 360,000). Neuro2A IGF-stimulated pAkt S473 HTRF, 20 min; hits give low values; in the data active = activity change below about -80%; inconclusive = mostly about -51% to -80%; also: % is scaled to controls: 0 for no effect and ±100 for the full control effect
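Neuro2A cells (4,500/well, DMEM with 0.5% FBS) were treated with compound at a single 50 µM final concentration, stimulated with 6 nM IGF for 20 min at 37 °C, and lysed. Phospho-Akt Ser473 was read by HTRF as 665/615 ratio ×10^4.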
ASM inhibitor – inhibitors of human secretory acid sphingomyelinase | P17405 | placental ASM, HMU-PC fluorogenic substrate, 60 min | Potency, µM (titrated, usually from 57.5 µM), inactives show at the top dose activity change, negative = inhibition, most hits filed as inhibitors | actives 0.006% (n = 340,000) | AID 504937; also: potency is read from the fitted curve at half-maximal effect
Target sequence (P17405 47-631 limits assumed): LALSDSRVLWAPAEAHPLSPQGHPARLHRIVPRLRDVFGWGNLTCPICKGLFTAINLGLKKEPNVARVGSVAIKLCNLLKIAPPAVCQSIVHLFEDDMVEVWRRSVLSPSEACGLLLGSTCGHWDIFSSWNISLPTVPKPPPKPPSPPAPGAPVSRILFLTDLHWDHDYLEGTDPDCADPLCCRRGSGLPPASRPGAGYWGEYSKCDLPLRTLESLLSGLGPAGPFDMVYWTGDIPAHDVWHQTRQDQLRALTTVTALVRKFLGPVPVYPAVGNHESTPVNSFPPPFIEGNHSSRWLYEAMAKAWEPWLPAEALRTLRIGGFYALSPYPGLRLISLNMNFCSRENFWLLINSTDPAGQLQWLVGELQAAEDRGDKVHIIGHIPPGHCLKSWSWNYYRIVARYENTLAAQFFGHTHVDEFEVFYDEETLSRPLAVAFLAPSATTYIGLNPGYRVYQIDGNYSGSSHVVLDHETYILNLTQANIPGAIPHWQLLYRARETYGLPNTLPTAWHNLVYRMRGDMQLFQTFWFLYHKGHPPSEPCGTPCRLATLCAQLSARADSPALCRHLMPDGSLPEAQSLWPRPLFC
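Fluorogenic HMU-PC substrate (9 uM final) is turned over by placental ASM in 60 min at 37 C after a 10 min compound preincubation. Reaction ended by alkaline stop (pH 10), with fluorescence read at 386/447 nm.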
Vif-APOBEC3F blk – Vif-A3F binding inhibition; AID 602313; HeLa A3F-eYFP + Vif (tagged APOBEC3F with the HIV-1 protein that degrades it), YFP fluorescence increase; Potency, µM (doses to about 46.1 µM), for the others: at the highest dose activity, negative = active; actives 0.2% (n = 390,000); also: potency is read from the fitted curve at half-maximal effect; % of control where 0% means no effect; nearly all actives have a fitted effect of over 65% in size
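HeLa cells stably expressing A3F-eYFP plus Vif, plated and incubated overnight at 37 deg C, then exposed to compounds overnight at 37 deg C. Blocked degradation read as raised yellow fluorescence (Ex 488/Em 500-530).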
ALOX12 inh – blocks human arachidonate 12S-lipoxygenase; P18054; purified 12hLO, xylenol orange hydroperoxide absorbance; Potency, µM (titrated, usually from 108 µM), inactives show top-dose activity change, negative = inhibition, actives largely listed as inhibitors; actives 1.1% (n = 580,000); AID 1671190; also: potency is read from the fitted curve at half-maximal effect; % is scaled to controls: 0 for no effect and ±100 for the full control effect
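Purified human 12hLO at 150 nM in 25 mM Hepes, 0.01% Triton X-100, pH 7.0, preincubated 15 min at room temperature with compound. Reaction started with 40 uM arachidonic acid, 30 min at room temperature. Hydroperoxide measured by Fe-xylenol orange, 573/405 nm absorbance ratio.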
Vif-A3G inh – Vif-A3G binding inhibition. HeLa A3G-eYFP + Vif (tagged APOBEC3G with the HIV-1 protein that degrades it), YFP fluorescence, overnight. Potency, µM (top dose mostly 46.1 µM), without a hit: at the top dose activity, negative = active, actives largely listed as inhibitors. actives 0.076% (n = 410,000). AID 602310; also: potency is read from the fitted curve at half-maximal effect; % is scaled to controls: 0 for no effect and ±100 for the full control effect; nearly all actives have a fitted effect of over 60% in size
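Read-out is eYFP fluorescence (Ex 488/Em 500-530) from Vif-expressing HeLa A3G-eYFP cells; more signal means A3G escaped Vif-mediated degradation. Cells plated overnight, compound pinned in, incubated overnight at 37 deg C.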
PTAP TSG101 blk – blocks PTAP/TSG101 interaction to inhibit HIV-1 budding; Q99816; Fluorescence polarization, FITC-PTAP peptide / Tsg101 binding; Potency, µM (top dose mostly 115 µM), inactives show at the highest dose activity change, negative = inhibition, most hits filed as inhibitors; 340,000 tested, under 10 active; active = well fitted inhibition curve with a large enough effect in the main read-out, with a control signal flat, not every such curve was filed as active; inconclusive = small, poorly fitted or top-dose-only effect, or effect the other way, or a change in a side signal; inactive = no such curve, though single readings can be large or run the other way; also: potency is read from the fitted curve at half-maximal effect; % of control where 0% means no effect
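Tsg101 binding domain (10 uM final) was mixed with compound and a FITC-labeled PTAP peptide (50 nM final) in HEPES pH 7.5 buffer with NaCl, Tween 20, EDTA and TCEP; fluorescence polarization was read after 20 min at r.t.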
Starred values were filed as active, the others as inactive; i = inactive; u = inconclusive; x = not tested or not shown; [ ] = dose if it differs, or a comment. Unless noted, calls follow the shape of the dose curve; as a rule, active = well fitted curve in the direction sought with a large enough effect; inconclusive = small, poorly fitted or top-dose-only effect, or another doubt; inactive = no such curve, though single readings can be large; an effect the other way counts as inactive or inconclusive.

SMILES | Akt phos inh | ASM inhibitor | Vif-APOBEC3F blk | ALOX12 inh | Vif-A3G inh | PTAP TSG101 blk
O=[N+]([O-])c1ccc(CN2CCC(Cc3ccccc3)CC2)cc1 | i | 0% | -3% | u | 0% | 0%
NC(=O)COc1ccc(NC(=O)OCc2ccccc2)cc1 | -107%* | 0% | -10% | 22% | 0% | 10%
CCOc1ccc(/C=C(/C#N)c2nc3ccccc3[nH]2)cc1OC | x | x | x | -26% | x | x
O=C(Nc1ccc(N2CCCCC2)cc1)c1ccc(F)cc1F | i | -2% | 6% | 152% | -4% | -1%
CCOc1ccccc1C(=S)NC1CCCCC1 | i | 0% | -9% | u | 0% | 0%
N#Cc1c(-c2cccc(F)c2)cc(-c2ccccc2)nc1Br | -94%* | 24% | x | -2% | -5% | -4%
CC(C)N1C(=O)S/C(=C\c2ccc(-c3ccc(Cl)c(C(=O)O)c3)o2)C1=O | i | 48% | 1% | u | -1% | -7%
CCN(CC)Cc1ccc(CNC(=O)c2cnn(-c3ccccc3)c2)cc1 | x | x | x | -22% | x | x
COC(=O)c1ccc2c(c1)CCN2 | x | x | x | -63% | x | x
CCc1ccc(C(NC(=O)c2nn(C)c(=O)c3ccccc23)C(C)C)cc1 (stereo not drawn) | x | x | x | 6% | x | x
COc1ccc(C(=O)NC(=S)Nc2ccccc2N2CCCCC2)cc1[N+](=O)[O-] | i | -14% | -7% | 40µM* | 0% | 2%
CC(CCc1ccc(O)cc1)NCc1ccc(Br)cc1 (stereo not drawn) | i | 0% | 7% | 13µM* | 3% | -1%
Cc1sc(C=O)cc1CN1CCOCC1 | x | x | x | 56% | x | x
O=C(c1ccc(Cl)cc1)N1CCCC(c2nn(-c3ccc(F)cc3)c(=O)[nH]2)C1 (stereo not drawn) | x | x | x | 18% | x | x
CCCc1cc(C(=O)N/N=C/c2ccc(CC)s2)c2ccccc2n1 | -118%* | 0% | -10% | 0% | u | -9%
CCCCC(=O)Nc1ccc(NC(=O)c2cccc3c(Br)cccc23)cc1OC | x | x | x | -23% | x | x
FC(F)(F)c1cccc(N2CCN(C(=S)NC3CCCCC3)CC2)c1 | i | -6% | -24% | 50µM* | 2% | -1%
Clc1ccc(CO/N=C/c2ccc(OCc3ccccc3)cc2)c(Cl)c1 | x | x | x | -12% | x | x
CCOc1c(Cl)cc(/C=N/NC(N)=S)cc1OC | i | 5% | 11µM* | u | 1% | -3%
O=C(OC/C=C/c1ccccc1)c1c[nH]c2ccccc12 | x | x | x | -1% | x | x
O=C(Cn1nnc(-c2ccccc2)n1)N=Nc1c(O)[nH]c2ccccc12 | -105%* | -20% | 2% | -16% | -3% | -4%
COc1ccc(OC)c(/C(O)=C/C(=O)C(=O)Nc2cc(C)cc(C)c2)c1 | -106%* | -5% | 0% | -3% | -8% | -3%
CC(C)Cn1cc(NC(=O)N2CCN(c3cccc(C(F)(F)F)c3)CC2)c2ccccc2c1=O | x | x | 2% | -23% | -20% | x
CC1=C(C)CS(=O)N(S(=O)(=O)c2ccc(Cl)cc2)C1 (stereo not drawn) | i | 0% | 4% | 40µM* | u | 0%
Cc1ccc(-c2n[nH]c(=S)n2/N=C/c2cccn2C)cc1 | i | -1% | -16% | 25µM* | 0% | 0%
SMILES | Akt phos inh | ASM inhibitor | Vif-APOBEC3F blk | ALOX12 inh | Vif-A3G inh | PTAP TSG101 blk
NC(=O)c1cccc2c1-c1ccccc1/C2=N/NC(N)=S | i | -3% | -11% | u | 7% | -3%
CC(C)c1ccc2c(c1)CCCN2C(=O)c1cnc2c(cnn2C(C)C)c1 | x | x | x | -7% | x | x
COc1cc(NC(=S)NC(=O)c2ccc(C)cc2C)ccc1NC(=O)c1cccs1 | i | -11% | 2% | 5µM* | -3% | 2%
CCCCNc1c(-c2ccc(OC)c(Sc3ccc(OC)cc3)c2)nc2cnccn12 | i | 334% | 3% | -4% | -19% | -2%
COc1ccc2cc(C3CN(C(=O)Cc4ccc(O)cc4)CCO3)ccc2c1 (stereo not drawn) | x | x | x | -4% | x | x
CCCc1ccc(C(C)NC(=S)NC2CCCCC2)cc1 (stereo not drawn) | i | -8% | -9% | 35µM* | 1% | 0%
CN(Cc1ccccc1)C(=O)Nc1ccc2oc(C3CC3)nc2c1 | x | x | x | -52% | x | x
Cc1ccc(C(=O)/C=C/c2ccc(-c3ccc(C)c(Cl)c3)o2)cc1 | x | x | x | 14µM* | x | x
C/C=C/C=C\C(=O)Nc1cccc(C2=NOC3(C2)C[C@@H](C(N)=O)N(C(=O)c2cc([N+](=O)[O-])cc([N+](=O)[O-])c2C)C3)c1 (stereo partly drawn) | i | -12% | 2% | 16µM* | -2% | -2%
CCc1ccccc1NC(=O)c1cccc(NC(=O)/C=C/c2ccco2)c1 | i | -6% | 7% | -31% | 0% | -1%
